We go through 21 compounds from PubChem BioAssay (EPA / NIEHS).

Read-out in assay [1]: TIMP metallopeptidase inhibitor 2 (TIMP2), TIMP2 (gene 7077)
Kind of assay: BSK_KF3CT_TIMP2: BioMAP Diversity Plus: KF3CT Assay for TIMP metallopeptidase inhibitor 2 (TIMP2) Biomarker Activity (AID 2283071). Conditions: primary human keratinocytes with fibroblasts; actives raise or lower the signal. The essentials:
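Co-culture of human primary keratinocytes and foreskin fibroblasts, measured 24 h after chemical dosing. TIMP-2 quantified by ELISA and fitted in both directions relative to DMSO. Cytotoxicity checked in parallel cultures by SRB total-protein staining.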

Read-out in assay [2]: Transforming growth factor beta 1 (TGFb1), TGFB1 (gene 7040)
The assay is described as follows: BSK_KF3CT_TGFb1: BioMAP Diversity Plus: KF3CT Assay for Transforming growth factor beta 1 (TGFb1) Biomarker Activity (AID 2283072). Conditions: primary human keratinocytes with fibroblasts; actives raise or lower the signal. The procedure, abridged: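 Human keratinocyte/foreskin fibroblast co-culture; TGF-b1 measured by ELISA 24 h after dosing, fitted bidirectionally versus DMSO. Cytotoxicity checked in parallel cultures by total protein (SRB staining, 560 nm).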

Read-out in assay [3]: C-C motif chemokine 2 (Homo sapiens) (UniProt P13500)
Kind of assay: BSK_KF3CT_MCP1: BioMAP Diversity Plus: KF3CT Assay for Monocyte Chemoattractant Protein 1 (MCP1/CCL2) Biomarker Activity (AID 2283073). To be noted: primary human keratinocytes with fibroblasts; actives raise or lower the signal. The essentials: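 ELISA read-out of MCP-1, 24 h post-dose, in primary human skin keratinocytes co-cultured with fibroblasts. Parallel SRB staining monitors cytotoxicity; changes fitted both directions relative to DMSO.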

Read-out in assay [4]: Matrix Metallopeptidase 9 (MMP9), MMP9 (gene 4318)
Kind of assay: BSK_KF3CT_MMP9: BioMAP Diversity Plus: KF3CT Assay for Matrix Metallopeptidase 9 (MMP9) Biomarker Activity (AID 2283074).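 As to AC50: MMP9 protein level quantified by ELISA in the co-culture.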 Conditions: primary human keratinocytes with fibroblasts; actives raise or lower the signal. The procedure, abridged: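 Human keratinocyte and foreskin fibroblast co-culture exposed to chemicals for 24 h; MMP9 biomarker measured by ELISA, bidirectional fitting relative to DMSO; cytotoxicity tracked by SRB total protein staining in parallel cultures.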

Read-out in assay [5]: urokinase plasminogen activator (uPA), PLAU (gene 5328)
Kind of assay: BSK_KF3CT_uPA: BioMAP Diversity Plus: KF3CT Assay for urokinase plasminogen activator (uPA) Biomarker Activity (AID 2283075). Conditions: primary human keratinocytes with fibroblasts; actives raise or lower the signal. The procedure, abridged:
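Primary human keratinocyte/foreskin fibroblast co-culture exposed to chemical; uPA measured by ELISA at 24 h. Bidirectional fit versus DMSO, with parallel SRB total-protein staining for cytotoxicity.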

Read-out in assay [6]: CD40, CD40 (gene 958)
The assay is described as follows: BSK_LPS_CD40: BioMAP Diversity Plus: LPS Assay for CD40 Biomarker Activity (AID 2283076). To be noted: primary human HUVEC with PBMC; actives raise or lower the signal. The procedure, abridged:
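In the LPS system of human endothelial cells with peripheral blood mononuclear cells, CD40 levels were read by ELISA 24 h post-treatment. Signal changes in either direction were fitted against the DMSO baseline, with parallel SRB protein staining.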

Read-out in assay [7]: E-selectin (Homo sapiens) (UniProt P16581)
The assay is described as follows: BSK_LPS_Eselectin: BioMAP Diversity Plus: LPS Assay for Eselectin Biomarker Activity (AID 2283077). Conditions: primary human HUVEC with PBMC; actives raise or lower the signal. The procedure, abridged: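 E-selectin ELISA on LPS-stimulated endothelial cell/PBMC co-cultures, read 24 h post-treatment; gains and losses fitted against DMSO. Parallel SRB staining (0.1% SRB after 10% TCA fixation, 560 nm) flags overt cytotoxicity.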

Read-out in assay [8]: Interleukin-8 (IL8), CXCL8 (gene 3576)
Kind of assay: BSK_LPS_IL8: BioMAP Diversity Plus: LPS Assay for Interleukin-8 (IL8) Biomarker Activity (AID 2283078). To be noted: primary human HUVEC with PBMC; actives raise or lower the signal. The procedure, abridged: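 ELISA read-out of IL-8 after 24 h chemical treatment of LPS-activated endothelial/PBMC human primary co-cultures. Changes either up or down relative to DMSO; overt cytotoxicity checked by sulforhodamine B staining in parallel wells.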

The nature of assay [9]: BSK_LPS_SRB: Viability Assessment in the BioMAP Diversity Plus: LPS Assay (AID 2283079).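 Also: total protein by sulforhodamine B absorbance as a cytotoxicity measure; measured one day after compound addition; fitted in both directions against DMSO so loss or gain of signal counts.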 To be noted: primary human HUVEC with PBMC. The essentials: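 SRB viability endpoint: cells fixed with 10% TCA, stained with 0.1% SRB, read at 560 nm, 24 h post-dose. HUVEC/PBMC co-culture; signal change in either direction scored relative to DMSO.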
Read-out in assay [10]: Interleukin-1 alpha (IL1a), IL1A (gene 3552)
Kind of assay: BSK_LPS_IL1a: BioMAP Diversity Plus: LPS Assay for Interleukin-1 alpha (IL1a) Biomarker Activity (AID 2283080). To be noted: primary human HUVEC with PBMC; actives raise or lower the signal. The procedure, abridged: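 Readout is IL-1a level by ELISA, 24 h post-dose, fitted as gain or loss relative to DMSO. System: LPS-activated human primary co-culture of vascular endothelium and peripheral blood mononuclear cells, with parallel SRB total-protein cytotoxicity.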

Active and inactive are the calls of the source. The calls were made as follows: active = hit-call score of the fitted dose curve at least 0.9, where 1 is the maximum; inactive = score below 0.9.

One may read the AC50 as the midpoint of the concentration-response curve, whichever way the signal moves.

Sequence of E-selectin (Homo sapiens) (P16581 whole entry, looked up): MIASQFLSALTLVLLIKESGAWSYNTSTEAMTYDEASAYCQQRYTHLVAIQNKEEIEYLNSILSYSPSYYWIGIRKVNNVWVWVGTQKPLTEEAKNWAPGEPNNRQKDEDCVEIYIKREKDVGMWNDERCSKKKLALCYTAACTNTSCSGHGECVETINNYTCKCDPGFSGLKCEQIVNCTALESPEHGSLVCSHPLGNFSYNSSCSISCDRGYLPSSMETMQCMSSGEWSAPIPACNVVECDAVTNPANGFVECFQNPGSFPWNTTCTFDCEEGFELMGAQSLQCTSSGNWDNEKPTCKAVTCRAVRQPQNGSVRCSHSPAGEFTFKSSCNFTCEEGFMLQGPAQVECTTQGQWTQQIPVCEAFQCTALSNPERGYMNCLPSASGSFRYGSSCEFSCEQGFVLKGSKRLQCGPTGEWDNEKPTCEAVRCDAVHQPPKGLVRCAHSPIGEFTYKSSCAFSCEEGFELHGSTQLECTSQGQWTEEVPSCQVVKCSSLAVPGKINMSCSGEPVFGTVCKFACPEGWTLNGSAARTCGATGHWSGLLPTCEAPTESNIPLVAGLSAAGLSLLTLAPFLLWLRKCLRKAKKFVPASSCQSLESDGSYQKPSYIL

For `COc1cc(-c2nc(NC(=O)c3cc4cc(C)cc(C)c4n3CC(=O)O)sc2CCC2CCCCC2)c(OC)cc1Cl`, the AC50 in [1] was 1.54 µM (active); in assay [2] it was 1.68 µM (active); in [3] it was 1.38 µM (active); in assay [4] it was 1.68 µM (active); in [5], 1.89 µM (active); in [6] it was 3.16 µM (active). The AC50 in assay [7] was 8.51 µM (active); in assay [8], 12.2 µM (active); in [9], 4.61 µM (active); in assay [10] it was 4.69 µM (active).
Take `FC(F)(F)C(F)(F)C(F)(F)C(F)(F)C(F)(F)C(F)(F)CCI`: the outcome in assay [1], in assay [2], in assay [3], in assay [4], in [5] and in assay [6] was inactive. Besides, the outcome in assay [7], in [8], in [9] and in assay [10] was inactive.
For the compound `c1cc(-c2ccncc2)ccn1`, the result in assay [1], in [2], in [3], in [4], in assay [5] and in assay [6] was inactive. Also, the result in assay [7], in assay [8], in assay [9] and in [10] was inactive.
As for `Cc1cccc([N+](=O)[O-])c1C`, the result in assay [1], in assay [2], in assay [3], in [4], in assay [5] and in [6] was inactive. For the same compound, the outcome in assay [7], in [8], in assay [9] and in assay [10] was inactive.
In the case of `CC(C)c1ccc(C(=O)N=C(N)N)cc1S(C)(=O)=O`, the outcome in assay [1], in [2], in assay [3], in assay [4], in [5] and in [6] was inactive. Besides, the result in assay [7], in assay [8], in assay [9] and in assay [10] was inactive.
Turning to `Cc1ccc(Cl)cc1`, the result in assay [1], in assay [2], in assay [3], in assay [4], in assay [5] and in assay [6] was inactive. The result in assay [7], in [8], in assay [9] and in assay [10] was inactive.
Take `Nc1ccccc1N`: the outcome in [1], in assay [2], in assay [3], in assay [5], in assay [7] and in assay [8] was inactive. Moreover, the outcome in [9] and in [10] was inactive. The AC50 in assay [4] was 20 µM (active); in assay [6] it was 5.79 µM (active).
As for `CCCCCCCCCCCCCO`, the AC50 is 34.1 µM (active) in assay [1]; 32.1 µM (active) in [2]; 26.1 µM (active) in assay [3]; 31.2 µM (active) in [4]; 37.6 µM (active) in assay [5]; 37.8 µM (active) in [6]. Also, in assay [8], the AC50 is 34.2 µM (active). Also, the result in [7], in [9] and in assay [10] was inactive.
Take `COc1ccc(S(=O)(=O)N2C(=O)[C@@](c3ccccc3OC)(N3C[C@H](O)C[C@H]3C(=O)N(C)C)c3cc(Cl)ccc32)c(OC)c1`: the result in [1], in assay [2], in assay [3], in assay [4], in assay [5] and in [7] was inactive. Further, the result in assay [9] and in assay [10] was inactive. Also, the figures for the AC50 in [6] and in assay [8] were 20 µM (active) and 7.03 µM (active), respectively.
For `CCCCCCC(=O)OCC`, the outcome in assay [1], in assay [2], in [3], in assay [4], in [5] and in assay [6] was inactive. The outcome in [7], in assay [8], in [9] and in assay [10] was inactive.
For `Cc1ccc(C)c(C)c1`, the outcome in assay [1], in assay [2], in assay [3], in assay [4], in [5] and in [6] was inactive. Besides, the outcome in assay [7], in [8], in assay [9] and in [10] was inactive.
On to `CNC(=O)[C@H]1O[C@@H](n2cnc3c(NCc4cc(Cl)ccc4OCc4cc(C)no4)ncnc32)[C@H](O)[C@@H]1N`, for which the outcome in assay [1], in assay [2], in [3], in assay [4], in [5] and in [6] was inactive. For the same compound, the result in assay [7], in assay [8], in [9] and in assay [10] was inactive.
Regarding `COc1ccc(C)cc1N`, the outcome in assay [1], in assay [2], in assay [3], in assay [5], in assay [6] and in assay [7] was inactive. The outcome in assay [8], in [9] and in assay [10] was inactive.
With `CCCCCCCCCCCCCCCCCC(=O)O`, the result in [1], in [2], in assay [3], in assay [5], in assay [6] and in [7] was inactive. Also, the outcome in [8] was inactive. For the same compound, the AC50 in [9] and in [10] was 20 µM (active) throughout.
As to `Cc1cc(NC(=O)C(=O)O)cc(C)c1Oc1ccc(O)c2c1CCC2`, the result in assay [1], in assay [2], in assay [3], in [5], in [6] and in assay [7] was inactive. For the same compound, the outcome in assay [8], in [9] and in [10] was inactive.
As for `Cc1cccc(Nc2cc(Cl)nc(SCC(=O)O)n2)c1C`, the outcome in assay [1], in assay [2], in [3], in assay [4], in [5] and in assay [6] was inactive. In addition, the result in assay [7], in assay [8], in assay [9] and in [10] was inactive.
Regarding `CC(CO)OC(C)CO` (stereo not drawn) (tested in a mixture with another compound), the result in [1], in [2], in [3], in assay [5], in [6] and in assay [7] was inactive. Further, the outcome in assay [8], in assay [9] and in assay [10] was inactive.
As for `COC(=O)c1ccc(O)cc1`, the outcome in assay [1], in assay [2], in [3], in assay [5], in assay [6] and in [7] was inactive. For the same compound, the result in assay [8], in assay [9] and in assay [10] was inactive.
In the case of `Cc1oc(-c2ccccc2)nc1CCOc1cccc2c1ccn2CCC(=O)O`, the outcome in assay [1], in [2], in [3], in assay [5], in assay [6] and in assay [7] was inactive. In addition, the outcome in assay [8], in assay [9] and in [10] was inactive.
Take `CNCc1cc(F)ccc1Oc1ccc(Cl)c(Cl)c1`: the result in [1], in [2], in [3], in assay [4], in [7] and in [10] was inactive. For the same compound, the AC50 is 30.5 µM (active) in [5], 15 µM (active) in [6], 15.7 µM (active) in [8] and 30 µM (active) in [9].
Regarding `CC1(C)CC(N=C=O)CC(C)(CN=C=O)C1` (stereo not drawn), the outcome in assay [1], in assay [2], in [3], in assay [5], in assay [6] and in assay [7] was inactive. The outcome in [8], in assay [9] and in assay [10] was inactive.
